# Laboratory results published in PubChem BioAssay (NCATS).
# Values joined by “and” are separate entries in the source; they are usually repeats but may differ in a detail not shown here. Equal entries are not always repeated. Inconclusive results are not listed. Where a call stands in place of a potency, no number is given. Active and inactive are the calls of the source. Unless noted, calls follow the shape of the dose curve; as a rule, active = well fitted curve in the direction sought with a large enough effect; inconclusive = small, poorly fitted or top-dose-only effect, or another doubt; inactive = no such curve, though single readings can be large; an effect the other way counts as inactive or inconclusive.
# Tests used:
# [1] = molecular target: Cytochrome P450 1A2 (Homo sapiens) (UniProt P05177); assay: p450-cyp1a2 (AID 410; calls by dose curve; also: potency is read from the fitted curve at half-maximal effect)
# Summary of the method: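 Human CYP1A2 (20nM) demethylated Luciferin-ME at its Km (100uM) in 100mM KPO4. After 10 min compound preincubation, NADPH regeneration ran the reaction 60 min at room temperature. Luciferin was read by luminescence, normalized to 57 uM furafylline.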
# [2] = NFAT Signaling Pathway (AID 444; active = well fitted curve in either direction with a large enough effect, not every such curve was filed as active;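 also: carbachol stimulus at about its EC50 of 1 µM final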); conditions: Jurkat NFAT-bla M1, carbachol, beta-lactamase ratio, 5 h; at 38 µM (top of the series)
# Summary of the method: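 Jurkat cells carrying an NFAT-driven β-lactamase reporter and co-transfected muscarinic M1 receptor were treated with compound plus carbachol (1 uM final, an EC50 level) for 5 h at 37 °C. CCF4 loading followed for 1 h at RT; 460/530 nm ratio gave %activity.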
# [3] = Stat Signaling Pathway (AID 446; active = well fitted curve in either direction with a large enough effect, not every such curve was filed as active;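 also: ME-180 cervical cancer cells given 40 pM IL-6 alongside compound; SIE-controlled beta-lactamase reporter measured as 460/530 nm FRET emission ratio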); conditions: ME-180 SIE beta-lactamase reporter, IL-6 stimulated, 5 h; at 38 µM (top of the series)
# Summary of the method: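 ME-180 SIE-bla cells; overnight plating; cpd + IL-6 40 pM, 5 h, 37 C; LiveBLAzer 2.5 h RT; 460/530 nm emission ratio. Normalized to 300 pM IL-6 and 125 nM JAK inhibitor controls.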
# [4] = molecular target: Glucocorticoid receptor (Homo sapiens) (UniProt P04150); assay: GR-GFP Redistribution (AID 450;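 active = compounds whose dose series gives a full or clear partial fitted curve of increased nuclear translocation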; also: potency is read from the fitted curve at half-maximal effect); conditions: U2OS GR-GFP nuclear translocation, laser cytometry, 2 h
# [5] = molecular target: Glucocorticoid receptor (Homo sapiens) (UniProt P04150); assay: GR-EFC Redistribution (AID 451; calls by dose curve; also: potency is read from the fitted curve at half-maximal effect); conditions: CHO-K1 GR-EFC translocation, beta-gal luminescence, 2 h
# Summary of the method: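 CHO-K1 cells stably expressing nuclear-localized β-gal enzyme acceptor and GR fused C-terminally to the enzyme donor fragment; ligand-driven nuclear translocation restores β-gal by complementation. Compounds titrated up to 46 uM final, 2 h at 37 °C; luminescence read.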
# [6] = molecular target: Mitogen-activated protein kinase 10 (Mus musculus) (UniProt Q61831); assay: JNK3 AlphaScreen Assay (AID 530; active = well fitted curve in either direction with a large enough effect, not every such curve was filed as active;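 also: kinase came from lysate of stimulated human HepG2 cells; signal reports phosphorylation of biotinylated GST-cJun 1-79 at Ser73 with 10 µM ATP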)
# Summary of the method: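 JNK3 came from HepG2 lysates pre-activated with IL-1beta and TNF-alpha and phosphorylated biotinylated GST-cJun (1-79) at 10 uM ATP, pH 7.6, room temperature. Compounds were titrated. AlphaScreen signal used anti-phospho-cJun (Ser73) antibody.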
# [7] = molecular target: 3',5'-cyclic-AMP phosphodiesterase 4B (Homo sapiens) (UniProt Q07343); assay: qHTS Assay for Inhibitors of PDE-IV (AID 607; active = well fitted activation curve with a large enough effect in the main read-out, with a control signal flat, not every such curve was filed as active)
# Summary of the method: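 ACTOne HEK293 cells carry a modified cAMP-gated CNG channel and express endogenous PDE4; plated 1000 cells/well, compounds up to 22.9 uM final. Membrane-potential dye fluorescence (ex 535/em 590) was read; parental cells received 10 uM forskolin + 100 uM RO 20-1724.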
# [8] = molecular target: Guanine nucleotide-binding protein G(i) subunit alpha-1 (Homo sapiens) (UniProt P63096); assay: qHTS Assay for Inhibitors of RGS12 GoLoco Motif Activity (Green Fluorophore) (AID 879);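 also: negative values mean loss of peptide binding seen as reduced polarization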
# Summary of the method: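 Fluorescence polarization assay: 50 nM Gαi1 with 10 nM FITC-labeled RGS12 GoLoco peptide in 10 mM Tris pH 7.5, 150 mM NaCl, 0.1 mM GDP, 0.05% NP40, 10 min at room temperature with compound.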
# [9] = molecular target: Cytochrome P450 2C9 (Homo sapiens) (UniProt P11712); assay: qHTS Assay for Inhibitors and Substrates of Cytochrome P450 2C9 (AID 883); also: potency is read from the fitted curve at half-maximal effect; nearly all actives have a fitted effect of over 60% in size
# Summary of the method: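 CYP2C9 deoxyluciferin hydroxylation, 37C, 60 min with NADPH regeneration; 10nM enzyme, 100uM Luciferin-H (KM). Glo detection reagent stopped reaction; luminescence normalized to sulphaphenazole (57uM) full inhibition.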
# [10] = molecular target: Pyruvate kinase (Leishmania mexicana) (UniProt Q27686); assay: qHTS Validation Assay for Inhibitors of Leishmania Mexicana Pyruvate Kinase (AID 945)
# Summary of the method: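 Eight-point qHTS titrations in triplicate, data normalized to DMSO neutral control. Reaction: 0.2 nM LmPYK E451W mutant, 0.5 mM PEP, 0.1 mM ADP, 7 mM MgCl2, pH 7.2, one hour at room temperature; luminescent ATP detection.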
# [11] = molecular target: Pyruvate kinase PKM (Homo sapiens) (UniProt P14618); assay: qHTS Assay for Activators of Human Muscle Pyruvate Kinase (AID 954; active = well fitted curve in the direction sought with a large enough effect, not every such curve was filed as active)
# Summary of the method: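 Luminescence from a luciferase ATP-detection/stop reagent reported PKM2 activity. Reactions contained 0.1 nM purified human enzyme, 0.5 mM PEP, 0.1 mM ADP and 7 mM MgCl2 at pH 7.2, run 1 h at RT.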
# [12] = molecular target: Alpha-galactosidase A (Homo sapiens) (UniProt P06280); assay: Counterscreen for Glucocerebrosidase Inhibitors: qHTS Assay for Human alpha-Galactosidase at pH 4.5 (AID 992)
# Summary of the method: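 Enzyme at 2 nM final was combined with compound (0.7 nM to 77 uM) and 80 uM 4-methylumbelliferyl alpha-D-galactopyranoside in 50 mM citric acid, 0.005% Tween-20, pH 4.5. After 20 min at room temperature, fluorescence was read (Ex 365/Em 440 nm); AC50 came from Hill fits.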
# [13] = molecular target: alpha-glucosidase (Oryza sativa, rice) (UniProt Q653V4); assay: Counterscreen for Glucocerebrosidase Inhibitors: qHTS Assay for Rice alpha-Glucosidase at pH 5.0 (AID 997)
# Summary of the method: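 Rice alpha-glucosidase (4 nM final) with 400 uM 4-methylumbelliferyl-alpha-D-glucopyranoside in citrate buffer pH 5.0, 20 min at room temperature, stopped at pH 10; fluorescence 365/440 nm, compounds 0.7 nM–77 uM, AC50 from Hill fits.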
# [14] = Validation of Assay for Modulators of Lamin A Splicing (AID 1459; active = well fitted curve in the direction sought with a large enough effect in the signal ratio; the % refers to the signal ratio;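 also: cells exposed to compound for two days before reading; ratio rise marks activators and ratio drop marks inhibitors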)
# Summary of the method: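 Splicing correction is reported by an EGFP-containing lamin A minigene in stably transfected S3 HeLa cells, while DsRed2 controls for viability and nonspecific signal. Cells are exposed to compounds for 48 hrs before the GFP over RFP ratio is taken.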
# [15] = qHTS Assay for Lipid Storage Modulators (AID 1519; calls by dose curve); conditions: Drosophila S3 cells, BODIPY lipid droplet/cell ratio, laser cytometry, cells loaded with oleic acid
# Summary of the method: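 Cells seeded at 5,000 per well were treated with compounds over a concentration series and loaded with oleic acid (400 uM, as added). Lipid droplet fluorescence (488 nm excitation, 500-530 nm channel) was read by laser-scanning cytometry and normalized to 20 uM Triacsin C.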
# [16] = molecular target: DNA repair nuclease/redox regulator APEX1 (Homo sapiens) (UniProt P27695); assay: qHTS Validation Assay for Inhibitors of the Human Apurinic/apyrimidinic Endonuclease 1 (APE1) (AID 1705;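 also: TAMRA fluorescence gain over two minutes as APE1 cuts a quenched THF abasic duplex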)
# Summary of the method: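 Endonuclease activity of human APE1 is followed as dequenching when the enzyme incises a tetrahydrofuran abasic site in a short duplex labelled 5'-TAMRA/3'-BHQ-2 (50 nM final), after 15 min enzyme–compound preincubation at room temperature.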
# [17] = Counterscreen for APE1 Inhibitors: Fluorescent Dye Displacement Validation Assay (AID 1707)
# Summary of the method: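 Thiazole Orange displacement from dsDNA: 250 nM ThO with 50 nM TAMRA-labelled abasic-site (tetrahydrofuran) duplex in 50 mM Tris-HCl pH7.5, 50mM NaCl, 2 mM MgCl2, 0.01% Tween-20. Loss of endpoint fluorescence (ex 480 nm, em 540 nm) flags DNA binders.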
# [18] = molecular target: Endonuclease 4 (Escherichia coli (strain K12)) (UniProt P0A6C1); assay: Counterscreen for APE1 Inhibitors: qHTS Validation Assay for Inhibitors of Endonuclease IV (AID 1708)
# Summary of the method: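 2 nM enzyme was preincubated with compounds for 15 min at room temperature in 50 mM Tris-HCl pH 7.5, 50 mM NaCl, 2 mM MgCl2, 1 mM DTT, 0.01% Tween-20. 50 nM THF-abasic TAMRA/BHQ-2 duplex substrate started the reaction.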
# Chain of Glucocorticoid receptor (Homo sapiens) (P04150 whole entry, looked up, the tested form may be a part): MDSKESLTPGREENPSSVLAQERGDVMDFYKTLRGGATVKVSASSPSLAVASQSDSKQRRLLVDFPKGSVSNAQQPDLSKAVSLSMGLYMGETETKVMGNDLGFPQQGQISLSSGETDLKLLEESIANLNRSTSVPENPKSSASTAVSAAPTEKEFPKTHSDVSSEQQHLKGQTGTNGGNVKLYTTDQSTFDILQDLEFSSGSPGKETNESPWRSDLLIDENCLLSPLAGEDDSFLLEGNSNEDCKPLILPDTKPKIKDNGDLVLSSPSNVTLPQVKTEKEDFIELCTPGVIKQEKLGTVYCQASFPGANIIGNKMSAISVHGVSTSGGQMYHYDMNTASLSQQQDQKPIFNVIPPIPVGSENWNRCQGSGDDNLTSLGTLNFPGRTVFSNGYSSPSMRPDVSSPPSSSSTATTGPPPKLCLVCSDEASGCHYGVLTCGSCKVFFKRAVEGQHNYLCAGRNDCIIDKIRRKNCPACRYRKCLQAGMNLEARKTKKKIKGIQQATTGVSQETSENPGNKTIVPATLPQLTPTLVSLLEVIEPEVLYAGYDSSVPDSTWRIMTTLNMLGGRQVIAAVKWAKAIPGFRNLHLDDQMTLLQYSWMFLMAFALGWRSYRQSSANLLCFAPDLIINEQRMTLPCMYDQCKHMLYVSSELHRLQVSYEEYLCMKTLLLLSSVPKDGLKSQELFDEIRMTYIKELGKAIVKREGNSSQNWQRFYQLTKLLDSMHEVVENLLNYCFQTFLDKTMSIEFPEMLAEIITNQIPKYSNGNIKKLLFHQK
# Chain of Cytochrome P450 1A2 (Homo sapiens) (P05177 whole entry, looked up): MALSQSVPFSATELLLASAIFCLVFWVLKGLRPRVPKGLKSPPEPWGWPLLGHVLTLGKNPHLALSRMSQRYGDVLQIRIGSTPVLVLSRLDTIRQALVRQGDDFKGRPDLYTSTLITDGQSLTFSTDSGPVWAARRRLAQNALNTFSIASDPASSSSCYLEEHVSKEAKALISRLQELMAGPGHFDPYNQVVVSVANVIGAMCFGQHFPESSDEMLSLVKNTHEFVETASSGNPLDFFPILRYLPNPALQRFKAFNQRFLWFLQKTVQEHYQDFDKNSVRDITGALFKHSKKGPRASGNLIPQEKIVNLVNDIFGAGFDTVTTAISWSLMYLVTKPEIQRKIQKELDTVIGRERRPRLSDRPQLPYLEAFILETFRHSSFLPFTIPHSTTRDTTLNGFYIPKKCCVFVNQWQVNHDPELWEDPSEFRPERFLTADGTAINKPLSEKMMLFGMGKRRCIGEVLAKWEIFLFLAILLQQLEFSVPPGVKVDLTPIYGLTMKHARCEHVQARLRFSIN
# Chain of 3',5'-cyclic-AMP phosphodiesterase 4B (Homo sapiens) (Q07343 whole entry, looked up): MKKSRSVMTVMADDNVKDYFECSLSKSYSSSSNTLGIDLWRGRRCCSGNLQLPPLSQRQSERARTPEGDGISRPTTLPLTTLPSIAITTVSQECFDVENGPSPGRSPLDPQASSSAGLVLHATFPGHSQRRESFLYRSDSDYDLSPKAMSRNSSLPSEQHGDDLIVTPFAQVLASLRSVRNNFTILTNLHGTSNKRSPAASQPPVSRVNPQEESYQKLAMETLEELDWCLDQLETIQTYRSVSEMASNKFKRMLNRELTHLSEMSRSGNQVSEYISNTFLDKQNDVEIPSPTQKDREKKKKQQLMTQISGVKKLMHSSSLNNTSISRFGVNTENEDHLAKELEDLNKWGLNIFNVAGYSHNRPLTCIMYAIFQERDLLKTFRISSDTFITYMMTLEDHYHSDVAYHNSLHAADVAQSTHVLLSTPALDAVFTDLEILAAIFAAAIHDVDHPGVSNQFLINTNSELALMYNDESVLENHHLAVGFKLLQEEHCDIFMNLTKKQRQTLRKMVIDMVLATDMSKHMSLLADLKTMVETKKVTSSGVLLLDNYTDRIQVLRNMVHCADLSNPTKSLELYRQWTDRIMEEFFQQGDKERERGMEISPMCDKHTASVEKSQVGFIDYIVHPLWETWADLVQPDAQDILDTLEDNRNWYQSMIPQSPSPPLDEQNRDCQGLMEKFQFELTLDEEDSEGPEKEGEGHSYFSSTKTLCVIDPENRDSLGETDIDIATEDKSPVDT
# Chain of Guanine nucleotide-binding protein G(i) subunit alpha-1 (Homo sapiens) (P63096 whole entry, looked up): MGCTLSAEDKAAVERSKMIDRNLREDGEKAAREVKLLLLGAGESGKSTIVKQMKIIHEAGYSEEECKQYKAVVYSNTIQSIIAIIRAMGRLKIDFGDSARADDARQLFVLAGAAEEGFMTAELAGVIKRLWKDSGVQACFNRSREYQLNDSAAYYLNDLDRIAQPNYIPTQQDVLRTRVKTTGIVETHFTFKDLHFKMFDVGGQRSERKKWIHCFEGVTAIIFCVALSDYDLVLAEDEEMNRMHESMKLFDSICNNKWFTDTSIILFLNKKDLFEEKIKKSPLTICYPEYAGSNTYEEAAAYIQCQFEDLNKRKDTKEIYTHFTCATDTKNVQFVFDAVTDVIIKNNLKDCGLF
# Chain of DNA repair nuclease/redox regulator APEX1 (Homo sapiens) (P27695 whole entry, looked up): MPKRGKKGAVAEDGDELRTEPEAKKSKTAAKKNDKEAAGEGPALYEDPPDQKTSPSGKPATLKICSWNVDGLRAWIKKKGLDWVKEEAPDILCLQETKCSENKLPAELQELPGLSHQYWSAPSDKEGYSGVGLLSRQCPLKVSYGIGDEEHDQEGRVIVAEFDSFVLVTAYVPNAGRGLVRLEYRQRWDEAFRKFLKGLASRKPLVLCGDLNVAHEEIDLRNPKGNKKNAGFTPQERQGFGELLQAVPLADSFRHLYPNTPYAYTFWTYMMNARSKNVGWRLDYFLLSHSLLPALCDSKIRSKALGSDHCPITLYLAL
# Chain of Pyruvate kinase PKM (Homo sapiens) (P14618 whole entry, looked up): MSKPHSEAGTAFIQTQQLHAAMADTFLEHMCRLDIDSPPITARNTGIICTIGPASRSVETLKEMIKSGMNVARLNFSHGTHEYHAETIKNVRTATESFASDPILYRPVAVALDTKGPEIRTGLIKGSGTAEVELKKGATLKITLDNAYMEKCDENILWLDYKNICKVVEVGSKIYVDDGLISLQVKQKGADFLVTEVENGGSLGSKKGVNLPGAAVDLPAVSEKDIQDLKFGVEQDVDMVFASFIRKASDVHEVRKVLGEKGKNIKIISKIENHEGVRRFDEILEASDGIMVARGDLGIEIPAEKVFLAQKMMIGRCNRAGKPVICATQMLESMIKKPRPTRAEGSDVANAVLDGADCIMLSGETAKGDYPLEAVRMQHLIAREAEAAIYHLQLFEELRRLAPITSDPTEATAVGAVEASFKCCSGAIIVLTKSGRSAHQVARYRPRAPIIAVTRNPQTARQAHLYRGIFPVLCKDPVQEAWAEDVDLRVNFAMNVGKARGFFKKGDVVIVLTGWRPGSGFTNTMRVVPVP
# Chain of Alpha-galactosidase A (Homo sapiens) (P06280 whole entry, looked up): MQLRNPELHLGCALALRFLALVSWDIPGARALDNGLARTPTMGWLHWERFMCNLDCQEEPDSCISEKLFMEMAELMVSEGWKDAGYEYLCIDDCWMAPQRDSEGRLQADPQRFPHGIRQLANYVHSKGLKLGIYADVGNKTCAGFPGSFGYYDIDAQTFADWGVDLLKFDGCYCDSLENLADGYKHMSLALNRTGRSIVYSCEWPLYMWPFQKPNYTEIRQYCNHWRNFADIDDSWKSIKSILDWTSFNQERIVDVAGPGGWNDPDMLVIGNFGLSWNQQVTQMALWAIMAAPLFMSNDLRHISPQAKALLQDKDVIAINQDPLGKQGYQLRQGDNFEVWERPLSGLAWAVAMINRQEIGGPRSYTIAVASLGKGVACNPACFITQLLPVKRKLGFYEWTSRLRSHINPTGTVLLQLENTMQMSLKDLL
# Chain of Cytochrome P450 2C9 (Homo sapiens) (P11712 whole entry, looked up): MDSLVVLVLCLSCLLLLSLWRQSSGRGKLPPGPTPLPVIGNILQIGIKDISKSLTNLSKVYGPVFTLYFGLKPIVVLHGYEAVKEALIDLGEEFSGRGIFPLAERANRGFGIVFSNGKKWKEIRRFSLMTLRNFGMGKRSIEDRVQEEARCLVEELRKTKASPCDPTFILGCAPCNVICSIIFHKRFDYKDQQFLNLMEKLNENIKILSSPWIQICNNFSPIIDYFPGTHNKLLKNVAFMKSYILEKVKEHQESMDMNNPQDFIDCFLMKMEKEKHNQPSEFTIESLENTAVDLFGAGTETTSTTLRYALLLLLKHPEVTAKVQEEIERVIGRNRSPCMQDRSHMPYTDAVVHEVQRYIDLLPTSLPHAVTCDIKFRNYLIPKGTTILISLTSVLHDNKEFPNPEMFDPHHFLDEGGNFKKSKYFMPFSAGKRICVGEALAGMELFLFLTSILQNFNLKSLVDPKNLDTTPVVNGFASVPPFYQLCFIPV
# Chain of Pyruvate kinase (Leishmania mexicana) (Q27686 2-499 E452W): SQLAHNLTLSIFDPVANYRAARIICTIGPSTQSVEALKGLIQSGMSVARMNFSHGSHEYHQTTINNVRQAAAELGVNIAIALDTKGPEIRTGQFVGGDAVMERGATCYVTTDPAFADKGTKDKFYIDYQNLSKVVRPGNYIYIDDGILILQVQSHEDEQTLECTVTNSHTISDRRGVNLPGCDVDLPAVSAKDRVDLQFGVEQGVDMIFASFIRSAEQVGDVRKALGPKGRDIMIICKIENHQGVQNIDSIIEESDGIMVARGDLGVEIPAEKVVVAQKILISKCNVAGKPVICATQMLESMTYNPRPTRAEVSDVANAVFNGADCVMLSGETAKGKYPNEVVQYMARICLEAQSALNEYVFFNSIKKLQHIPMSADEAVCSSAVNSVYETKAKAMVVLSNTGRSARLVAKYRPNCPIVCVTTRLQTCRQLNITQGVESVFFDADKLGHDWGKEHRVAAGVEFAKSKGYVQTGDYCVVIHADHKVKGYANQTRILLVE
compound,measurement,setting,value
O=C(OCCN1CCCCC1)c1c[nH]c2ccccc12,Potency,[1],12.6 µM (active) and 15.8 µM (active)
same,"activity change, negative = inhibition",[2],-11% (inactive)
same,"activity, negative = inhibition",[3],-6.33% (inactive)
same,Potency,[4],> 46 µM (inactive)
same,Potency,[5],> 46 µM (inactive)
same,Potency,[6],inactive
same,Potency,[7],inactive
same,outcome,[8],inactive
same,Potency,[9],2 µM (active)
same,Potency,[10],inactive
same,outcome,[11],inactive
same,outcome,[12],inactive
same,outcome,[13],inactive
same,outcome,[14],inactive
same,"activity change, negative = inhibition",[15]; at 57.5 µM (top of the series),-1.63% (inactive)
same,max response,[15]; measured here: cell count channel max response,-19.5%
same,max response,[15]; measured here: lipid channel max response,-30.4%
same,Potency,[16],inactive
same,Potency,[17],inactive
same,Potency,[18],inactive
